Assay results taken from PubChem BioAssay AID977624 (Broad Institute, 2014).
Hit rate of the full screen: of about 1,800 compounds, fewer than 10 were called active. Another 44% or so got no clear call; they are omitted.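 How the source made its calls: active means compound lowering the normal-ribosome reporter at least twice as much as the humanized-ribosome reporter, growth loss under a set limit; inconclusive means no clear call, values can overlap the other calls; inactive means the rest.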 A selection follows.

Experiment: growth inhibition of wild-type GFP E. coli, dose response, h34 mutant RFP, cherry-pick (AID 977624)
Conditions: E. coli wild-type GFP strain growth, fluorescence, 24 h; series mostly up to 50 µM

outcome, inactive:
Cc1cccc(C)c1Nc1ncnc2ccccc12, Cc1ccc(-c2n[nH]c(S(C)(=O)=O)c2C#N)cc1, C=CCN(c1ccccc1)S(=O)(=O)c1cccc2cccnc12, Cc1nn(Cc2cccc(F)c2)c(C)c1NC(=O)c1c(Cl)cnn1C, COc1ccc(NC(=O)CCC(=O)c2cccs2)cc1S(=O)(=O)Nc1ccc(Cl)cc1, C[C@@H]1CN([C@H](C)CO)C(=O)CCCn2nncc2CO[C@@H]1CN(C)C(=O)Nc1ccc(C(F)(F)F)cc1, COc1ccccc1OCC(=O)Nc1ccc(S(=O)(=O)N2CCCCCC2)cc1, CN(C)CCCN(C(=O)CCSc1ccccc1)c1nc2cc3c(cc2s1)OCO3, CCCC(=O)N(CCc1ccc(OC)cc1)Cc1nc2ccccc2c(=O)[nH]1, Cc1ccc(NC(=O)c2c(C)noc2-c2snnc2C)cc1, COC(=O)c1sc(C(C)(C)C)cc1CS(=O)(=O)c1ccc(Cl)cc1, CCc1ccc(NC(=O)COC(=O)CCCC2=NS(=O)(=O)c3ccccc3N2)cc1, CCn1c(-c2ccccc2Cl)nn(CC(=O)Nc2ccccc2OC)c1=S, C[C@@H]1CCCCO[C@@H](CN(C)C)[C@@H](C)CN([C@@H](C)CO)C(=O)c2cc(NC(=O)Nc3cccc4ccccc34)ccc2O1, CC(C)CNc1nc(S(=O)(=O)c2ccccc2)c(Cl)s1, Cc1ccc(-c2nc(CN3CCCCC3c3cccc(F)c3)c(C)o2)o1 (centres undefined), CCOC(=O)c1c(C)nsc1NCc1ccccc1, CC(C)CN1C(=O)c2ccc(C(=O)Nc3ccncc3)cc2C1=O, COc1cccc(C(NC(C)=O)c2nc(-c3ccccc3OC)cs2)c1 (centres undefined), Cc1cccc(-c2ccc([C@H]3[C@H]4CN(S(=O)(=O)c5ccccc5C)CCCCN4[C@H]3CO)cc2)c1, CC(=O)Nc1cccc(NC(=O)CSc2ccc(-c3cccnc3)nn2)c1, CCOC(=O)c1cc(-c2ccc(OC)cc2)n[nH]1, CCN(CC)CCN(C(=O)c1ccc2c(c1)OCCO2)c1nc2c(Cl)cccc2s1, CN(C)Cc1nc2ccccc2c(=O)n1Cc1nc(-c2cccc([N+](=O)[O-])c2)cs1, COc1cccc(NC(=O)COC(=O)Cc2ccccc2[N+](=O)[O-])c1, CCOC(=O)Cc1nnc(NC(=O)CSc2nc3ccccc3[nH]2)s1, O=C(O)CCCCCCCCc1cn(CC2CCCCC2)nn1, O=C(Nc1ccncc1)c1ccc(S(=O)(=O)Nc2ccccc2)cc1, Cc1cccc(OCCC(=O)Nc2ccc(F)c(F)c2)c1, CCN(CC(=O)Nc1cccc(C#N)c1)CC(=O)Nc1cccc(OC)c1, C=C(C)Cn1c(=O)c2c(nc3n2CC(C)CN3Cc2ccccc2)n(C)c1=O (centres undefined), O=S1(=O)N[C@H](Cc2ccccc2)COc2cccc(N3CCC[C@H]3CO)c21, Cc1ccccc1-n1ncc2c1CC(C)(C)CC2NC(=O)CCN1Cc2ccccc2C1=O (centres undefined), O=C(Nc1ccc2c(c1)OCO2)c1cccc(S(=O)(=O)N2CCCC2)c1, CCOc1ccccc1NC(=O)c1ccc2ccccc2c1, CC(=O)c1c(C)nn(CC(O)COc2ccc3c(c2)CCC3)c1C (centres undefined), Cn1nc(C(C)(C)C)c([N+](=O)[O-])c1C(=O)Nc1ccc(Br)cc1, COc1ccccc1C(=O)COC(=O)c1cccs1, Nc1nc(Nc2ccccc2F)nc(N2CCOCC2)c1[N+](=O)[O-], O=C(c1cc(S(=O)(=O)N2CCOCC2)ccc1Cl)N1CCc2ccccc2C1, CSc1nc2nc3c(cc2c(=O)n1-c1ccccc1C)CCCC3, Cc1cc([N+](=O)[O-])nn1CC(=O)Nc1cc(F)ccc1F, Nc1ccccc1Sc1ccc(C(F)(F)F)cc1[N+](=O)[O-], Cc1noc(C)c1COc1cccc(C(=O)N2CCc3ccccc32)c1, CCCc1nc2oc3c(NCCCN(C)C)ncnc3c2c2c1CCCC2, O=C(c1ccc2c(c1)CCN2S(=O)(=O)c1ccccc1)N1CCN(c2ccccc2)CC1, O=C(O)c1ccc(-c2nc(-c3ccccc3)cs2)cc1, CCc1ccc2nc(N(CCCN(C)C)C(=O)c3ccc4c(c3)OCCO4)sc2c1, Nc1ncncc1-c1ccc(Cl)cc1, CC(=O)Nc1ccc(S(=O)(=O)Nc2cccc(-c3nc4cc(C)ccc4o3)c2)cc1, OCCN(Cc1ccccc1)Cc1ccc(F)c(F)c1, COC(=O)c1ccccc1NC(=O)c1ccc2c(c1)CC(C)O2 (centres undefined), O=C(CN1CCCCC1)Nc1ccccc1-c1ccccc1, Cc1cc(C(=O)OCC(=O)Nc2cccc(S(N)(=O)=O)c2)c2ccccc2n1, COc1cccc(S(=O)(=O)N2CCCCN3[C@H](CO)[C@H](c4ccc(C#CC(C)C)cc4)[C@@H]3C2)c1, Cc1sc(NC(=O)CN2CCOCC2)nc1-c1ccc2c(c1)CCN2S(=O)(=O)c1ccccc1, Cc1ccc2nc(SCC(=O)c3ccc4c(c3)NC(=O)CO4)[nH]c2c1, COc1cccc(NC(=O)CN(C)CC(=O)Nc2ccc(Br)cc2)c1, COc1ccc(S(=O)(=O)N(C)C)cc1NC(=O)c1ccc2c(c1)NC(=O)C(C)S2 (centres undefined), COc1cc(-c2cc3nc(NCCc4ccncc4)ccn3n2)cc(OC)c1OC, N#Cc1ccc(OCC(=O)N2CCN(S(=O)(=O)c3ccc(Cl)s3)CC2)cc1, Cc1ccc(NC(=O)c2ccc([N+](=O)[O-])o2)c(C)c1, COc1ccc(Cn2c(=O)c3[nH]cnc3n(-c3ccc(C)cc3)c2=O)cc1, S=C1SCN(Cc2cccnc2)CN1Cc1ccccc1, CCOc1ccc(CCNC(=O)CCn2ccc3cc(S(=O)(=O)N4CCCC4)ccc32)cc1, O=C(c1ccc(N2CCCCC2)c([N+](=O)[O-])c1)N1CCN(c2ccccn2)CC1, CN(C(=O)COc1ccccc1C(=O)NCCOc1ccccc1)c1ccccc1, CN(C(=O)c1ccc(F)cc1)c1ccc(OCC(=O)Nc2ccccc2C(=O)O)cc1, CC(CCC(=O)O)C1CC[C@@]2(C)C3C(=O)CC4C(C)(C)C(O)CC[C@]4(C)C3C(=O)C[C@]12C (some centres undefined), CCOc1ccc2nc(SCC(=O)Nc3cccc(S(=O)(=O)NC4=NCCCCC4)c3)[nH]c2c1, COc1ccc(-c2nnc(COc3ccc(Br)cc3C)o2)cc1, Cc1cccc(C)c1-n1nnnc1C1(C)CCC(=O)N1Cc1cccs1 (centres undefined), CCCC(=O)Nc1sc2c(c1C(=O)Nc1ccccn1)CCCC2, COc1ccc(NC(=O)c2cccs2)cc1C(=O)N1CCN(c2ccccc2)CC1, CC(C)Nc1nnc(SCC(=O)Nc2sccc2C#N)s1, COc1cc(NC(=O)c2ccc(Cl)cc2)c(OC)cc1NC(=O)CN1CCCCC1, CN(C)CCCN(C(=O)COc1ccc(Cl)cc1)c1nc2ccc(F)cc2s1, Cc1cccc(CSCC(=O)N2CCN(S(=O)(=O)c3ccccc3C#N)CC2)c1, COc1cc(OC)cc(C(=O)Nc2ccc(C(=O)Nc3ccccc3OC)cc2)c1, CC(C)Oc1ccc(C(=O)Nc2cccc3cccnc23)cc1, CC(C)CC#Cc1ccc2c(c1)O[C@@H](CN(C)Cc1ccccn1)[C@H](C)CN([C@H](C)CO)S2(=O)=O, CCCC(=O)Nc1cccc(C(=O)Nc2ccccc2OCC)c1, CC(C)(Nc1ccccc1)C(=O)c1ccccc1, COC(=O)c1ccccc1OCCOCCOc1cccc2ccc(C)nc12, Nc1ccccc1Nc1ccc([N+](=O)[O-])cc1[N+](=O)[O-], Cc1ccccc1CSc1nnc(-c2ccncc2)o1, O=C(CCNc1cccc(Cl)c1)c1cccs1, C[C@@H]1CCCCO[C@@H](CN(C)C)[C@@H](C)CN([C@H](C)CO)C(=O)c2cc(NC(=O)Nc3cccc4ccccc34)ccc2O1, Cc1ccc(C2NC(c3ccc(C)cc3)C(C)C(=O)C2C)cc1 (centres undefined), Cc1ccc(-c2c[n+](CC(=O)OCc3ccccc3)c3n2CCC3)cc1, Cc1noc(C)c1NC(=O)Nc1ccc2c(c1)C(=O)N([C@@H](C)CO)C[C@H](C)[C@H](CN(C)C(=O)Nc1ccc3c(c1)OCO3)OCCCC[C@H](C)O2, COc1ccc(-c2cc(C(=O)N(C)CCc3ccc(OC)c(OC)c3)c3ccccc3n2)cc1, c1ccc(Sc2ncnc3ccccc23)cc1, Cc1nc(SCC(=O)Nc2ccc3c(c2)OCCO3)nc(C)c1C, CCCN(Cc1ccco1)S(=O)(=O)c1ccc(OC)c(OC)c1, CCOC(=O)c1cc(C)nc(N2CCCCC2)c1C#N, Cn1cc(CN2CCCC(C(=O)c3cccs3)C2)c(-c2cccc(Cl)c2)n1 (centres undefined), Nc1nc(-c2cc(-c3ccccc3)no2)cs1, Cc1cccc(C(=O)NCC(=O)NCCSc2ccc(Br)cc2)c1, N#CCC(=O)Nc1ccc(C(=O)OCC(=O)Nc2ccc3ccccc3c2)cc1, CCOc1cc(/C=C(\CC(=O)O)c2nc3ccccc3s2)ccc1OC, COc1ccc(-c2nc3ccc(Cl)cn3c2Cc2cccc(F)c2)cc1OC, COC(=O)c1sccc1NC(=O)Cn1nnc(-c2ccccc2C)n1, CCOc1ccc2nc(NC(=O)CSc3nc(SC)ns3)sc2c1
